Most compounds without a hit are left out; they make up all but 7.2% or so of the library.
hNpr1 antagonist – antagonists of human natriuretic peptide receptor Npr1 | P16066 | HEK293 hNpr1 GloSensor cGMP, ANP-stimulated luminescence | Potency, µM (highest dose often 46.3 µM), hits mostly inhibitors | hit rate 1.6% among 76,000 | AID 1347048; calls by dose curve; also: nearly all actives have a fitted effect of over 60% in size
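HEK293 cells stably expressing human Npr1 and cGMP GloSensor pGS-40F, loaded 2 h with 2% GloSensor reagent, given compound 30 min at room temperature. Luminescence read before and 20 min after 0.1 nM hNppA.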
SNCA expr inh – inhibitors of alpha-synuclein (SNCA) gene expression | HEK-293 SNCA-luciferase knock-in, luminescence, 24 h | Potency, µM (top dose mostly 57.2 µM), usual class: inhibitors | hit rate 0.17% among 140,000 | AID 1671194; also: nearly all actives have a fitted effect of over 45% in size
Luciferase inh – inhibitors of firefly (Photinus pyralis) luciferase. AID 1347043. Potency, µM (series often up to 115 µM), most hits filed as inhibitors. purified P. pyralis luciferase, luminescence, biochemical. hit rate 2.5% among 76,000. P08659; also: nearly all actives have a fitted effect of over 65% in size
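Cell-free enzyme assay, 10nM P. pyralis luciferase, luciferin and ATP each at 10uM. Inhibition profiled over a 6-point titration, read as luminescence.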
3T3 cytotox – NIH 3T3 cell cytotoxicity. NIH 3T3 viability, CellTiter-Glo ATP luminescence, 48-72 h. Potency, µM (top dose mostly 96.7 µM), hits mostly inhibitors. hit rate 4.3% among 94,000; also: nearly all actives have a fitted effect of over 55% in size
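First NIH 3T3 cells are plated at 400 cells/well; next compound is pinned in; then plates incubate 48 or 72 hr at 37 °C; finally CellTiter-Glo is added and luminescence read after 10 min.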
HEK293 viab – cell viability loss counter-screen. hit rate 0.12% among 150,000. HEK-293-SNCA-luc viability, GF-AFC fluorescence, 24 h. Potency, µM (titrated, usually from 57.1 µM), most hits filed as cytotoxic; also: nearly all actives have a fitted effect of over 30% in size
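Cytotoxicity counterscreen: after 24 h compound treatment of genome-edited SNCA-luciferase HEK-293 cells, live-cell protease substrate GF-AFC read by fluorescence after 30 min; activity scaled between DMSO (0%) and medium-only (-100%), curves Hill-fitted.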
HEK cytotox – HEK 293 cell cytotoxicity. HEK 293 viability, ATP luminescence (CellTiter-Glo), 48-72 h. hit rate 6.6% among 94,000. Potency, µM (titrated, usually from 115 µM), actives largely listed as inhibitors; also: nearly all actives have a fitted effect of over 60% in size
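qHTS cytotoxicity; HEK 293, 250 cells/well; compound pinned; 48 or 72 hr, 37 degree Celsius, 5% CO2, 95% humidity; CellTiter-Glo, 10 min RT; luminescence (ATP).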
Each line names hits and unclear results; the compound was inactive in the other large screens. Unless noted, calls follow the shape of the dose curve; as a rule, active = well fitted curve in the direction sought with a large enough effect; inconclusive = small, poorly fitted or top-dose-only effect, or another doubt; inactive = no such curve, though single readings can be large; an effect the other way counts as inactive or inconclusive.

CN1[C@@H](CCC(=O)N2CCN(c3ccccc3)CC2)CNC(=O)[C@@H]2[C@H]1CCN2Cc1cccc(Cl)c1	3T3 cytotox inconclusive, HEK cytotox inconclusive
COc1cc(F)ccc1-c1cc(C(=O)NCc2c(C)cc(C)[nH]c2=O)c2c(c1)N(C(C)C)CCO2	3T3 cytotox 40µM, HEK cytotox 45µM
O=C1c2c(nc(CNCc3ccc4c(c3)OCO4)n2Cc2ccccc2)NCCN1Cc1ccccc1F	3T3 cytotox inconclusive, HEK cytotox inconclusive
COc1ccc(NC(=O)C2CCN(c3cc(C(F)(F)F)ncn3)CC2)cc1	hNpr1 antagonist inconclusive
CC1(C(=O)NCc2cccc(F)c2)COCc2cnc(Nc3ccccc3)nc21 (stereo unspecified)	3T3 cytotox inconclusive, HEK cytotox 89µM
CC(C)c1ccc(-n2cc(CN3CCN(C(=O)N(C)C)CC3)cn2)cc1	Luciferase inh 28.2µM, HEK cytotox inconclusive
O=C(Cc1ccc(F)cc1)Nc1ccc2ncnc(N3CCCCC3)c2c1	3T3 cytotox 35µM, HEK cytotox inconclusive
O=c1c2c(n(Cc3cccnc3)n1CCc1ccccc1)CN(CC1CCOC1)CC2 (stereo unspecified)	3T3 cytotox 44.7µM
COc1ccc(OC2CN(Cc3ccc(C#N)cc3)C2)cc1	none (no result: hNpr1 antagonist, Luciferase inh)
COCCN1Cc2nc(-c3cnn(Cc4ccccc4)c3)ccc2OCC1=O	3T3 cytotox 45µM, HEK cytotox inconclusive
CCOc1cccc(CN2CCCC(COc3ccccc3C(=O)NC(C)C)C2)c1 (stereo unspecified)	3T3 cytotox inconclusive, HEK293 viab inconclusive, HEK cytotox 45µM
O=C(NCc1cccs1)c1ccc2nnc(-c3cccc(C(F)(F)F)c3)n2c1	SNCA expr inh inconclusive, 3T3 cytotox inconclusive, HEK cytotox inconclusive (no result: hNpr1 antagonist, Luciferase inh)
CCCN(C)c1nccnc1OC1CCN(C(=O)c2c(F)cccc2F)C1 (stereo unspecified)	Luciferase inh inconclusive, 3T3 cytotox inconclusive, HEK cytotox inconclusive
CCN(CC)Cc1cnc2c(C(=O)N[C@H](C(N)=O)C(C)C)cnn2c1	none
COc1ccc(-c2cc(-c3ccc(N4CCOCC4)nc3)cn3cncc23)cc1	Luciferase inh inconclusive, 3T3 cytotox inconclusive, HEK cytotox inconclusive
Cc1nn(-c2ccc(F)cc2)c(Oc2cccc(F)c2)c1CCC(=O)N1CCSCC1	3T3 cytotox inconclusive, HEK cytotox 35µM
O=C(NC1CCCN(c2cc(-c3ccc(F)cc3)[nH]n2)C1)c1cc2ccccc2[nH]1 (stereo unspecified)	SNCA expr inh inconclusive, Luciferase inh 20µM, 3T3 cytotox inconclusive, HEK293 viab inconclusive, HEK cytotox 39.8µM
CN(C)c1ccc(-c2noc([C@@H]3CCCN3CC3CCCCC3)n2)cn1	hNpr1 antagonist inconclusive, Luciferase inh 35µM, 3T3 cytotox 79µM, HEK cytotox inconclusive
COc1cccc(C(=O)Nc2ccc3c(c2)CN(Cc2ccc(F)cc2)C(=O)C(C)O3)c1 (stereo unspecified)	3T3 cytotox inconclusive, HEK cytotox inconclusive
CNC(=O)CCn1ncc2cc(OCc3ccccc3-c3cccc(OC)c3)ccc21	Luciferase inh 45µM, 3T3 cytotox inconclusive, HEK cytotox 79µM
Cc1ncsc1C(=O)N1CC(COc2ccccc2)C2(C1)CN(c1ccccc1)C2 (stereo unspecified)	3T3 cytotox inconclusive, HEK cytotox 100µM
CCN(C(=O)Cn1cccc1-c1nc(-c2ccc(OC)c(F)c2)no1)c1cccc(C)c1	3T3 cytotox inconclusive, HEK cytotox inconclusive
CCCCc1ccc(-n2cc(CN3CCN(C(C)=O)CC(O)C3)cn2)cc1 (stereo unspecified)	Luciferase inh 39.8µM, 3T3 cytotox inconclusive, HEK cytotox inconclusive
C[S+](=O)([O-])c1cccc(NC(=O)c2cnc3n2CCN(CCc2ccccc2)CC3)c1	HEK cytotox inconclusive
O=C(NCc1ccccc1Cl)C1CCCCN1Cc1ccc(-c2ccsc2)cc1 (stereo unspecified)	3T3 cytotox 28µM, HEK cytotox 35µM (no result: hNpr1 antagonist, Luciferase inh)
Cc1c(CC(=O)NC(C)C)c2c(n1Cc1ccccc1F)CCCC2=O	Luciferase inh 45µM, HEK cytotox inconclusive
COCC1(C(=O)N2CCOC(c3ccc4cc(OC)ccc4c3)C2)CCC1 (stereo unspecified)	Luciferase inh 20µM, 3T3 cytotox inconclusive, HEK cytotox inconclusive
COc1ccccc1-c1ccc(C(=O)N2CCC(NC(=O)Nc3ccc(Cl)cc3)CC2)cc1	SNCA expr inh inconclusive, 3T3 cytotox inconclusive, HEK cytotox 31.6µM (no result: hNpr1 antagonist, Luciferase inh)
O=C(NCCN1CCOCC1)[C@H]1C[C@@H](O)[C@H](O)[C@@H]2N=C(Nc3ccc(-n4cccn4)cc3)S[C@@H]21	Luciferase inh 35µM
COCCOCc1ccc(CC2CCN(C(=O)c3ccc(OC)cc3OC)CC2)cc1	3T3 cytotox inconclusive, HEK cytotox 32µM (no result: hNpr1 antagonist, Luciferase inh)
CO[C@H]1C(=O)N(C(C)C)[C@H]1C1CCN(C(=O)Cc2cccc(F)c2)CC1	3T3 cytotox inconclusive (no result: hNpr1 antagonist, Luciferase inh)
COc1ccc(CC(=O)N2CCC3(CC2)CC(N[S+](C)(=O)[O-])c2ccccc23)cc1 (stereo unspecified)	none (no result: hNpr1 antagonist, Luciferase inh)
CC(C)(C)C(=O)NC1CCN(c2ccnc3ccnn23)CC1	none (no result: hNpr1 antagonist, Luciferase inh)
CNC(=O)[C@@H]1CN(C(=O)c2cc(OC)cc(OC)c2)C[C@H]1COC	none
COc1ccc(C(=O)NC2CCCN(CCc3ccccc3)C2)c(OC)n1 (stereo unspecified)	none
COc1ccccc1Nc1ccnc(N2CCCC(C(=O)NCc3ccc(Cl)cc3)C2)n1 (stereo unspecified)	SNCA expr inh inconclusive, 3T3 cytotox inconclusive, HEK cytotox 11µM (no result: hNpr1 antagonist, Luciferase inh)
COc1cc(NC(=O)c2ccc3c(c2)N(C)C2CCCCCN2C3=O)cc(OC)c1OC (stereo unspecified)	3T3 cytotox 35µM, HEK cytotox 40µM
O=C1NC2CCCCC2=C1CC(=O)N1CCc2ccccc21 (stereo unspecified)	none

Source: PubChem (National Center for Advancing Translational Sciences (NCATS))
